This passage reports outcome and AC50 results from PubChem BioAssay (EPA / NIEHS).

The nature of assay [1]: ACEA_ER_80hr: ACEA Biosciences xCELLigence Real-Time Cell Analysis on Estrogen Receptor Agonism for Proliferation (AID 2282667; active = hit-call score of the fitted dose curve at least 0.9, where 1 is the maximum). The conditions noted are these: T47D proliferation, impedance (xCELLigence), 80 h. An outline of the steps:
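Real-time impedance growth kinetics of human T-47D breast cells read 80 h after dosing, gain-of-signal fitted relative to DMSO. Compounds: 1:4 serial series, top final concentration 100 uM, n = 2.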

The nature of assay [2]: ATG_CRE_CIS: Attagene CIS-FACTORIAL HepG2 Assay for human cAMP Responsive Element (CRE) binding protein 3 (AID 2282926). To be noted: HepG2 CRE cis-reporter, Attagene multiplexed mRNA; actives raise or lower the signal. In a few lines: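 Multiplexed transcription-unit reporters transfected into HepG2; 24 h dosing; RT-PCR/capillary electrophoresis fluorescence read-out; bidirectional fit vs DMSO.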

Assay [3] has as its target CCAAT/enhancer-binding protein beta (Homo sapiens) (UniProt P17676). The assay is described as follows: ATG_C_EBP_CIS: Attagene CIS-FACTORIAL HepG2 Assay for human CCAAT/Enhancer Binding Protein (C/EBP) beta (AID 2282927). To be noted: HepG2 Attagene cis-factorial transcription factor reporter; actives raise or lower the signal. An outline of the steps: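 Endogenous C/EBPb-driven reporter transcripts measured in transfected human HepG2 cells at 24 h via RT-PCR and capillary electrophoresis of labelled fragments. Activity fitted in both directions relative to DMSO baseline.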

A short description of assay [4]: ATG_CMV_CIS: Attagene CIS-FACTORIAL HepG2 Assay for human CMV (Internal Marker) (AID 2282928).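 Also: endpoint acts as a background internal control marker rather than a target.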 The conditions noted are these: HepG2 CMV promoter reporter, transcription factor profiling; actives raise or lower the signal. In a few lines:
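After transient transfection of HepG2 with reporter transcription units driven by cis-regulatory promoters, cells receive test chemical for 24 h. Labeled reporter amplicons, digested with HpaI, are sized and quantified by capillary electrophoresis against DMSO.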

The nature of assay [5]: ATG_DR4_LXR_CIS: Attagene CIS-FACTORIAL HepG2 Assay for human Liver X Receptor (LXR), DR4 submotif (AID 2282929). To be noted: HepG2 Attagene DR4 cis-reporter, mRNA transcription; actives raise or lower the signal. In a few lines:
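Transiently transfected HepG2 liver cells; cis-regulated reporters; 24 h dosing. RT-PCR plus CE read-out of reporter mRNA. DMSO baseline, bidirectional curve fitting.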

Assay [6] has as its target Aryl hydrocarbon receptor (Homo sapiens) (UniProt P35869). Put plainly: ATG_Ahr_CIS: Attagene CIS-FACTORIAL HepG2 Assay for human Aryl Hydrocarbon Receptor (Ahr) (AID 2282930). The conditions noted are these: HepG2 AhR cis-factorial reporter transcription; actives raise or lower the signal. An outline of the steps:
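Reporter mRNA levels, quantified by RT-PCR and fluorescent capillary electrophoresis, reflect endogenous AhR transcriptional activity in HepG2 cells carrying transfected cis-promoter reporter constructs. Readout at 24 h post-dose; gain or loss fitted against DMSO baseline.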

Assay [7] is described as follows: ATG_AP_1_CIS: Attagene CIS-FACTORIAL HepG2 Assay for human Activator Protein 1 (AP-1) (AID 2282931). To be noted: HepG2 Attagene cis-factorial AP-1 reporter mRNA; actives raise or lower the signal. An outline of the steps: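 We transfected HepG2 cells transiently with a set of cis-regulated reporter transcription units, dosed them for 24 h, and quantified reporter mRNA via RT-PCR and capillary electrophoresis, scoring gain or loss of signal relative to DMSO.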

Assay [8] is described as follows: ATG_AP_2_CIS: Attagene CIS-FACTORIAL HepG2 Assay for human Activator Protein 2 (AP-2) (AID 2282932). To be noted: HepG2 AP-2 cis-reporter, Attagene transcription factor profiling; actives raise or lower the signal. In a few lines: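 Step one: transient transfection of HepG2 with reporter transcription units. Step two: 24 h chemical exposure. Step three: RNA extraction, RT-PCR, labelled fragment analysis by capillary electrophoresis; DMSO serves as baseline.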

The nature of assay [9]: ATG_BRE_CIS: Attagene CIS-FACTORIAL HepG2 Assay for human Bone Morphogenetic Protein (BMP) Response Element (BRE) (AID 2282933). To be noted: HepG2 BMP response element reporter, Attagene transcription factor profiling; actives raise or lower the signal. An outline of the steps: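 Fluorescence-labelled reporter cDNA fragments, separated by capillary electrophoresis, gave the signal for this component of a 52-readout multiplex. HepG2 cells were transfected, exposed to chemicals for 24 h, and compared with DMSO using bidirectional fitting.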

Assay [10] has as its target Retinoic acid receptor alpha (Homo sapiens) (UniProt P10276). The assay is described as follows: ATG_DR5_RAR_CIS: Attagene CIS-FACTORIAL HepG2 Assay for human Retinoic Acid Receptor Alpha (RARE), DR5 submotif (AID 2282934). The conditions noted are these: HepG2 Attagene cis-factorial RARE DR5 reporter, mRNA; actives raise or lower the signal. An outline of the steps:
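Reporter transcripts from a DR5-regulated unit, measured via RT-PCR plus capillary electrophoresis, reflect endogenous RAR activity in transiently transfected human HepG2 liver cells. Exposure lasted 24 h; gain or loss of signal scored against DMSO.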

Assay [11] addresses Transcription factor E2F1 (Homo sapiens) (UniProt Q01094). Put plainly: ATG_E2F_CIS: Attagene CIS-FACTORIAL HepG2 Assay for human E2F Transcription Factor 1 (AID 2282935). To be noted: HepG2 Attagene cis-reporter, E2F reporter RNA transcripts; actives raise or lower the signal. In a few lines: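 Total RNA from 24 h-treated, reporter-transfected HepG2 cells undergoes DNase I treatment, oligo(dT) reverse transcription, PCR and 6-FAM primer extension before capillary electrophoresis.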

The nature of assay [12]: ATG_E_Box_CIS: Attagene CIS-FACTORIAL HepG2 Assay for human Enhancer Box (E-box) (AID 2282936). To be noted: HepG2 E-box cis-reporter transcription, actives raise or lower the signal. In a few lines: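 DMSO served as negative control and baseline for bidirectional fitting. Human hepatoma HepG2 cells, transiently transfected with cis-reporter constructs, were dosed 24 h; reporter mRNA read by RT-PCR and capillary electrophoresis.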

A short description of assay [13]: ATG_M_61_CIS: Attagene CIS-FACTORIAL HepG2 Assay for M61 Transcription Factor (Internal Marker) (AID 2282937). To be noted: HepG2 Attagene CIS-FACTORIAL M61 internal marker reporter; actives raise or lower the signal. An outline of the steps:
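Multiplexed reporter mRNA assay, HepG2 human hepatoma cells, 24 h treatment. Signal: FAM-labelled, HpaI-digested RT-PCR fragments by CE. Fit: bidirectional, baseline DMSO.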

Assay [14] is described as follows: ATG_EGR_CIS: Attagene CIS-FACTORIAL HepG2 Assay for human Early Growth Response 1 (EGR1) (AID 2282938). To be noted: HepG2 Attagene CIS-FACTORIAL EGR reporter mRNA; actives raise or lower the signal. An outline of the steps:
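Multiplexed cis-reporter system in human hepatoma HepG2 cells, transiently transfected. Cells are dosed for 24 h; reporter transcripts are amplified, fluorescently tagged and sized by capillary electrophoresis, with DMSO as negative control.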

The nature of assay [15]: ATG_M_19_CIS: Attagene CIS-FACTORIAL HepG2 Assay for M19 Transcription Factor (Internal Marker) (AID 2282939). To be noted: HepG2 Attagene CIS-FACTORIAL M19 internal marker reporter; actives raise or lower the signal. In a few lines: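 HepG2, MRTU transient transfection, 24 h dosing. Total RNA → RT-PCR → 6-FAM primer extension → HpaI digest → CE fluorescence. Bidirectional curve fit, DMSO negative control.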

Assay [16] can be described thus: ATG_ERE_CIS: Attagene CIS-FACTORIAL HepG2 Assay for Estrogen Response Element (ERE) (AID 2282940). To be noted: HepG2 ERE cis-reporter, Attagene RNA transcript; actives raise or lower the signal. In a few lines: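 After a 24 h chemical treatment, RNA from reporter-transfected HepG2 cells is reverse-transcribed, PCR-amplified and fluorescently labelled. Fragments separated by capillary electrophoresis give reporter signal; DMSO serves as negative control.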

Assay [17] is described as follows: ATG_Ets_CIS: Attagene CIS-FACTORIAL HepG2 Assay for human Erythroblast Transformation Specific (ETS) (AID 2282941). To be noted: HepG2 ETS cis-reporter transcription, actives raise or lower the signal. An outline of the steps:
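Human HepG2 hepatoma cells were transiently transfected with promoter-driven reporter constructs and treated for 24 hours. Reporter transcripts were quantified by RT-PCR with fluorescent primer extension; bidirectional curve fitting used DMSO as reference.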

Assay [18] has as its target Hepatocyte nuclear factor 3-beta (Homo sapiens) (UniProt Q9Y261). Put plainly: ATG_FoxA2_CIS: Attagene CIS-FACTORIAL HepG2 Assay for human Forkhead box A2 (FOXA2) (AID 2282942). To be noted: HepG2 cis-reporter transcription factor activity, 24 h; actives raise or lower the signal. In a few lines:
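Multiplexed cis-element reporter assay in transiently transfected HepG2. Twenty-four hours post-dosing, RNA was reverse-transcribed, amplified, FAM-labelled, HpaI-digested and separated by CE. Activity gain or loss relative to DMSO.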

A short description of assay [19]: ATG_FoxO_CIS: Attagene CIS-FACTORIAL HepG2 Assay for human Forkhead box O (FoxO) (AID 2282943). The conditions noted are these: HepG2 Attagene cis-reporter, FoxO element, mRNA; actives raise or lower the signal. An outline of the steps: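 Endogenous transcription factor activity read from multiplexed cis-promoter reporter transcripts in transiently transfected HepG2, 24 h after dosing. Reporter RNA measured via RT-PCR plus capillary electrophoresis of FAM-labeled products; gain or loss relative to DMSO.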

Assay [20] in a line: ATG_GATA_CIS: Attagene CIS-FACTORIAL HepG2 Assay for human GATA Binding Protein (AID 2282944). To be noted: HepG2 GATA cis-element reporter, Attagene multiplex mRNA; actives raise or lower the signal. In a few lines: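 Cells: HepG2, transiently transfected with cis-regulated reporter transcription units. Exposure: 24 h. Detection: RT-PCR plus capillary electrophoresis of FAM-labeled fragments. Analysis: bidirectional, DMSO as baseline.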

Records with an inconclusive call do not appear. Active and inactive are the calls of the source. The calls were made as follows, unless noted: active = hit-call score of the fitted dose curve at least 0.9, where 1 is the maximum; inactive = score below 0.9.

The term AC50 denotes the concentration giving half of the maximal activity seen.

Aryl hydrocarbon receptor (Homo sapiens), sequence (P35869 whole entry, looked up): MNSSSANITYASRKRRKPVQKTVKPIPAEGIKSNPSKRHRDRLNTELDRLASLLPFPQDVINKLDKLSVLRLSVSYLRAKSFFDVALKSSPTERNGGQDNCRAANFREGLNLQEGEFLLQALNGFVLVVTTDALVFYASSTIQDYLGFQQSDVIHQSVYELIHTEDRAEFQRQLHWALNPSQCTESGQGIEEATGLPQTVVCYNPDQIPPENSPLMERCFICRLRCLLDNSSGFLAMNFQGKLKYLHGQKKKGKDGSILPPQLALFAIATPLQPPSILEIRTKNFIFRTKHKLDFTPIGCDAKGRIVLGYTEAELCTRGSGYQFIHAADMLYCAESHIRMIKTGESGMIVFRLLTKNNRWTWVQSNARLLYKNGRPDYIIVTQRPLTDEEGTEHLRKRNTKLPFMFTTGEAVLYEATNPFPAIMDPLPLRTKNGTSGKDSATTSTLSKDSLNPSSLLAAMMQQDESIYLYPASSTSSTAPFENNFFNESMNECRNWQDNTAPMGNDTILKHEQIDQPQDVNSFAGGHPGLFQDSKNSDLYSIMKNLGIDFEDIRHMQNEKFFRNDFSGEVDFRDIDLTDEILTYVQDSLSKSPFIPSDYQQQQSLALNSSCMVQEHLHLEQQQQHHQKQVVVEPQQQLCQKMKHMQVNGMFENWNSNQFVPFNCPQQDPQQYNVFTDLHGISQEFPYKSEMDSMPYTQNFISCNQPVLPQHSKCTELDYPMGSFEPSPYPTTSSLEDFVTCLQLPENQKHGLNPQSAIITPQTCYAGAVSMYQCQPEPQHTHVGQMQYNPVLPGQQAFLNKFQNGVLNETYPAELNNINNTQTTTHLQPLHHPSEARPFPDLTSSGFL
Transcription factor E2F1 (Homo sapiens), sequence (Q01094 whole entry, looked up): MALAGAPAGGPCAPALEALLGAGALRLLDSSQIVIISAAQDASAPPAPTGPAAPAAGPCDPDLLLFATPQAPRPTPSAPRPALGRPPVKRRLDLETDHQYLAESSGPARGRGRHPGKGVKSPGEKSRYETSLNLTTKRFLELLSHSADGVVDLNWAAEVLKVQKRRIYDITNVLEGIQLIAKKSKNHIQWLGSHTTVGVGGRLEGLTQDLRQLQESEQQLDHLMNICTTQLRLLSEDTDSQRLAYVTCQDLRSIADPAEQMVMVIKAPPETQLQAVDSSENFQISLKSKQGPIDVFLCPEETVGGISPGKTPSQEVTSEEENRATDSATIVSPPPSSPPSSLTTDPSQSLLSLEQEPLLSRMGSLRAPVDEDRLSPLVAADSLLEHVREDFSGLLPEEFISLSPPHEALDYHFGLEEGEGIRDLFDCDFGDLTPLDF
Hepatocyte nuclear factor 3-beta (Homo sapiens), sequence (Q9Y261 whole entry, looked up): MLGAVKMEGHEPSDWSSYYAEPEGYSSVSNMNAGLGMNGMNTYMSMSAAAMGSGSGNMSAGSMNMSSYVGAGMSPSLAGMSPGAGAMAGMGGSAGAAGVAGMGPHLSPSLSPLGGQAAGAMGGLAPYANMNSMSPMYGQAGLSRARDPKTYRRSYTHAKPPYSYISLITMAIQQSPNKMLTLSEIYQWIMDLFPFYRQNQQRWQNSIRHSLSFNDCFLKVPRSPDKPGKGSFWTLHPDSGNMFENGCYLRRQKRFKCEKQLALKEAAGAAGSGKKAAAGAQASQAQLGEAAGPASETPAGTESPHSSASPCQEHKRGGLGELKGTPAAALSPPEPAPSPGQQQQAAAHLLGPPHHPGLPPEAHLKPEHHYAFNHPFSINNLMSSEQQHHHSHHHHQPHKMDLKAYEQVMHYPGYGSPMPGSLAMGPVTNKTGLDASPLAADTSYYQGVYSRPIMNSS
Retinoic acid receptor alpha (Homo sapiens), sequence (P10276 whole entry, looked up): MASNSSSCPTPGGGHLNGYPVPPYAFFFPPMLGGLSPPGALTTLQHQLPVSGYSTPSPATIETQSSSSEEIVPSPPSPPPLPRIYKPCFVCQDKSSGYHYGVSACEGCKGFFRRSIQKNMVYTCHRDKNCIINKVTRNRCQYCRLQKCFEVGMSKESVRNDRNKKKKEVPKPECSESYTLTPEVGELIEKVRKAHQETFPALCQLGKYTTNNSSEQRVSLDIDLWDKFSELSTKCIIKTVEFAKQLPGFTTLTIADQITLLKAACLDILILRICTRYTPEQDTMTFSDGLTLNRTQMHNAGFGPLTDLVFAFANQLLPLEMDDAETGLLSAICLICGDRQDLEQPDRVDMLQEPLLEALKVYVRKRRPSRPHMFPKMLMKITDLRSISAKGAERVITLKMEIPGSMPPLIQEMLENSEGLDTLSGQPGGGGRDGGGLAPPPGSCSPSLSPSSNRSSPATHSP
CCAAT/enhancer-binding protein beta (Homo sapiens), sequence (P17676 whole entry, looked up, the tested form may be a part): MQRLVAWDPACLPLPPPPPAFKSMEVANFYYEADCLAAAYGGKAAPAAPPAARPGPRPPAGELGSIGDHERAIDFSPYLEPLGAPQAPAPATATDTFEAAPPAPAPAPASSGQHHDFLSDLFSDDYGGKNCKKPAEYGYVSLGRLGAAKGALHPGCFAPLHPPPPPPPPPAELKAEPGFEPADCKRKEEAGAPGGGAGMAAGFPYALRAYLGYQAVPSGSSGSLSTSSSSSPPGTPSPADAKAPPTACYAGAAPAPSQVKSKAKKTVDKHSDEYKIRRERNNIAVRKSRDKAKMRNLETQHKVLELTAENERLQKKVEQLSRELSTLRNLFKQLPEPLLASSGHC

On to `CCOC(=O)CCC(C)=O`, for which the result in [1], in [2], in [3], in assay [4], in assay [5] and in [6] was inactive. Also, the outcome in assay [7], in [8], in [9], in assay [10], in assay [11] and in assay [12] was inactive. Besides, the call in assay [13], in [14], in assay [15], in assay [16], in [17] and in assay [18] was inactive. For the same molecule, the outcome in [19] and in [20] was inactive.

As for `C[Si](C)O[Si](C)C`, the result in [1], in [2], in assay [3], in assay [4], in assay [5] and in assay [6] was inactive. Also, the result in [7], in assay [8], in assay [9], in [10], in assay [11] and in [12] was inactive. In addition, the result in [13], in assay [14], in [15], in [16], in assay [17] and in assay [18] was inactive. For the same molecule, the molecule was classed as inactive in assay [19] and in assay [20].

Regarding `CC(=O)c1ccccc1N`, the molecule was called inactive in [1], in assay [2], in assay [3], in [4], in assay [5] and in assay [6]. Further, the molecule was classed as inactive in assay [7], in assay [8], in [9], in assay [10], in assay [11] and in assay [12]. Also, the call in [13], in [14], in assay [15], in [16], in [17] and in assay [18] was inactive. The molecule was called inactive in assay [19] and in assay [20].

Consider `CN1CN(C)CN(C)C1`, for which the outcome in assay [1], in assay [2], in assay [3], in assay [4], in [6] and in assay [7] was inactive. Besides, the call in [8], in assay [9], in assay [10], in assay [11], in assay [12] and in [13] was inactive. The result in assay [14], in [15], in assay [16], in [17], in [18] and in assay [19] was inactive. Besides, the call in [20] was inactive. For the same molecule, the half-maximal activity concentration (AC50) in [5] is 135 µM (active).

As for `CCC(Cc1c(I)cc(I)c(N)c1I)C(=O)O` (stereo not given), the AC50 in [1] is 15.5 µM (active); in assay [4] it was 62.6 µM (active); in assay [7], 64.6 µM (active); in [16], 4.54 µM (active). Further, the result in assay [2], in [3], in [5], in assay [6], in assay [8] and in assay [9] was inactive. Further, the molecule was called inactive in assay [10], in [11], in assay [12], in assay [13], in [14] and in assay [15]. In addition, the result in assay [17], in [18], in assay [19] and in assay [20] was inactive.

For `O=C(O)C(F)(F)C(F)(F)C(F)(F)C(F)(F)C(F)(F)C(F)(F)C(F)F`, the call in assay [1], in [2], in [3], in assay [4], in assay [5] and in assay [6] was inactive. Besides, the molecule was called inactive in assay [7], in assay [8], in [9], in assay [10], in assay [11] and in [12]. Moreover, the outcome in assay [13], in assay [14], in assay [15], in assay [17], in assay [18] and in assay [19] was inactive. Further, the call in [20] was inactive. Further, the half-maximal activity concentration (AC50) in assay [16] was 64 µM (active).
